{"source": "the supplement of paper PMC4237247", "note": "Where a name gives a salt, the structure may show the parent alone.", "data": [{"tested_on": "HeLa", "assay": "percent cells in G2/M phase; higher = more G2/M arrest", "conditions": "10 µM; 20 h", "method": "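HTS of 79,827 drug-like compounds at 10 uM. HeLa cells in 384-well plates were treated for 20 h, fixed, stained with Vybrant DyeCycle Green and scanned on an Acumen eX3 cytometer to give per-well cell cycle profiles (% cells in each phase). The plate Z' was 0.51. Only hits are listed: G1 hits >4 SD and S hits >5 SD from the mean.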", "units": {"percent cells in G2/M phase": "%"}, "values": [{"compound": "COc1c(C)c2c(c(O)c1C/C=C(\\C)CCC(=O)O)C(=O)OC2", "note": "[Mycophenolic acid] (hit class: S-phase inhibitor)", "percent cells in G2/M phase": 28.6}, {"compound": "Cc1cc([N+](=O)[O-])ccc1NCc1ccc(F)c(F)c1", "note": "(hit class: G1-phase inhibitor)", "percent cells in G2/M phase": 18.3}, {"compound": "c1ccc2c(c1)Nc1nc3ccccc3nc1O2", "note": "(hit class: G1-phase inhibitor)", "percent cells in G2/M phase": 21.4}, {"compound": "Cc1cc(N2CCCCC2)c(F)cc1[N+](=O)[O-]", "note": "(hit class: S-phase inhibitor)", "percent cells in G2/M phase": 22.3}, {"compound": "Cn1c(SCc2ccccc2)nc2ccccc2c1=O", "note": "(hit class: S-phase inhibitor)", "percent cells in G2/M phase": 15.4}, {"compound": "CC(=O)C1=C(O)C(=O)N(CC(=O)O)C1c1ccccc1F", "note": "(configuration not stated) (hit class: S-phase inhibitor)", "percent cells in G2/M phase": 12.9}, {"compound": "O=C1c2c(O)ccc(O)c2C(=O)c2c(NCCNCCO)ccc(NCCNCCO)c21", "note": "[Mitoxantrone dihydrochloride] (hit class: G1-phase inhibitor)", "percent cells in G2/M phase": 0.73}, {"compound": "O=C(COc1ccc(Cl)cc1)NC(Cc1c[nH]c2ccccc12)C(=O)O", "note": "(configuration not stated) (hit class: G1-phase inhibitor)", "percent cells in G2/M phase": 20.6}, {"compound": "COc1ccc(C(=O)c2coc3ccc(OC)cc3c2=O)cc1", "note": "(hit class: G1-phase inhibitor)", "percent cells in G2/M phase": 19}, {"compound": "Cc1ccc(-c2cc(-c3ccccc3Cl)[nH]n2)c(O)c1", "note": "(hit class: G1-phase inhibitor)", "percent cells in G2/M phase": 17.1}, {"compound": "Nc1ccn([C@H]2CC[C@@H](CO)O2)c(=O)n1", "note": "[Zalcitabine] (hit class: S-phase inhibitor)", "percent cells in G2/M phase": 29.8}, {"compound": "COc1[nH]c2ccccc2c1C=NO", "note": "(hit class: S-phase inhibitor)", "percent cells in G2/M phase": 12.8}, {"compound": "C[C@@H]1CCC[C@H](C)N1NC(=O)c1ccc(Cl)c(S(N)(=O)=O)c1", "note": "[Clopamide] (hit class: G1-phase inhibitor)", "percent cells in G2/M phase": 15.9}, {"compound": "CC[C@@H](C(=O)[C@@H](C)[C@@H](O)[C@H](C)CCc1ccc(C)c(O)c1C(=O)O)[C@H]1O[C@](CC)([C@H]2CC[C@](O)(CC)[C@H](C)O2)C[C@@H]1C", "note": "[Lasalocid sodium salt] (hit class: G1-phase inhibitor)", "percent cells in G2/M phase": 16.8}, {"compound": "CCN(CC)Cc1c(O)ccc2c(=O)c(-c3ccccc3)coc12", "note": "(hit class: S-phase inhibitor)", "percent cells in G2/M phase": 17}, {"compound": "COc1ccc(CSc2nncn2N)cc1", "note": "(hit class: S-phase inhibitor)", "percent cells in G2/M phase": 15.1}, {"compound": "C[C@@H]1C[C@H]2[C@@H]3C[C@H](F)C4=CC(=O)C=C[C@]4(C)[C@@]3(Cl)[C@@H](O)C[C@]2(C)[C@H]1C(=O)COC(=O)C(C)(C)C", "note": "[Clocortolone pivalate] (hit class: S-phase inhibitor)", "percent cells in G2/M phase": 30.1}]}]}
